Results as given in PubChem BioAssay (EPA / NIEHS).
Calls of active or inactive are those of the source. Rule for the calls: active = hit-call score of the fitted dose curve at least 0.9, where 1 is the maximum; inactive = score below 0.9.

How the values were obtained:
[1] = ATG_CRE_CIS: Attagene CIS-FACTORIAL HepG2 Assay for human cAMP Responsive Element (CRE) binding protein 3 (AID 2282926); conditions: HepG2 CRE cis-reporter, Attagene multiplexed mRNA; actives raise or lower the signal
Summary of the method: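 Multiplexed transcription-unit reporters transfected into HepG2; 24 h dosing; RT-PCR/capillary electrophoresis fluorescence read-out; bidirectional fit vs DMSO.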

[2] = biological target: CCAAT/enhancer-binding protein beta (Homo sapiens) (UniProt P17676); assay: ATG_C_EBP_CIS: Attagene CIS-FACTORIAL HepG2 Assay for human CCAAT/Enhancer Binding Protein (C/EBP) beta (AID 2282927); conditions: HepG2 Attagene cis-factorial transcription factor reporter; actives raise or lower the signal
Chain of CCAAT/enhancer-binding protein beta (Homo sapiens) (P17676 whole entry, looked up): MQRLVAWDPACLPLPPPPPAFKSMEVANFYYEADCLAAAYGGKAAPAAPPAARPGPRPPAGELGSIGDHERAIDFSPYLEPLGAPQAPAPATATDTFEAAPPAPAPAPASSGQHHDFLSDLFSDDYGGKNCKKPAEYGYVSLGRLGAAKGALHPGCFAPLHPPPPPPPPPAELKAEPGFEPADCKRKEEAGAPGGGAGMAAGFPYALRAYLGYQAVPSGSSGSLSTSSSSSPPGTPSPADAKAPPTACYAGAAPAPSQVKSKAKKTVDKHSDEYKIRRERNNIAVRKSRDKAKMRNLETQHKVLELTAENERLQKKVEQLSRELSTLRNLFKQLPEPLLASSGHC
Summary of the method: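 HepG2 transiently transfected with multiplexed reporter units under cis-regulatory promoters reporting endogenous C/EBPb activity. After 24 h exposure, reporter mRNA assayed by RT-PCR, fluorescent labelling, HpaI digestion and capillary electrophoresis; bidirectional fitting versus DMSO.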

[3] = ATG_CMV_CIS: Attagene CIS-FACTORIAL HepG2 Assay for human CMV (Internal Marker) (AID 2282928); conditions: HepG2 CMV promoter reporter, transcription factor profiling; actives raise or lower the signal;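 note: endpoint acts as a background internal control marker rather than a target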
Summary of the method: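 Cell system: HepG2, transiently transfected multiple reporter units under cis promoters. Exposure: 24 h. Detection: RT-PCR, FAM labeling, HpaI digestion, capillary electrophoresis. Analysis: bidirectional, DMSO baseline.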

[4] = ATG_DR4_LXR_CIS: Attagene CIS-FACTORIAL HepG2 Assay for human Liver X Receptor (LXR), DR4 submotif (AID 2282929); conditions: HepG2 Attagene DR4 cis-reporter, mRNA transcription; actives raise or lower the signal
Summary of the method: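 Fluorescence intensity of labelled reporter cDNA fragments, separated by capillary electrophoresis, gives the signal. HepG2 cells bearing cis-regulated reporter constructs were treated 24 h; activity fitted bidirectionally relative to DMSO negative control.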

[5] = biological target: Aryl hydrocarbon receptor (Homo sapiens) (UniProt P35869); assay: ATG_Ahr_CIS: Attagene CIS-FACTORIAL HepG2 Assay for human Aryl Hydrocarbon Receptor (Ahr) (AID 2282930); conditions: HepG2 AhR cis-factorial reporter transcription; actives raise or lower the signal
Chain of Aryl hydrocarbon receptor (Homo sapiens) (P35869 whole entry, looked up): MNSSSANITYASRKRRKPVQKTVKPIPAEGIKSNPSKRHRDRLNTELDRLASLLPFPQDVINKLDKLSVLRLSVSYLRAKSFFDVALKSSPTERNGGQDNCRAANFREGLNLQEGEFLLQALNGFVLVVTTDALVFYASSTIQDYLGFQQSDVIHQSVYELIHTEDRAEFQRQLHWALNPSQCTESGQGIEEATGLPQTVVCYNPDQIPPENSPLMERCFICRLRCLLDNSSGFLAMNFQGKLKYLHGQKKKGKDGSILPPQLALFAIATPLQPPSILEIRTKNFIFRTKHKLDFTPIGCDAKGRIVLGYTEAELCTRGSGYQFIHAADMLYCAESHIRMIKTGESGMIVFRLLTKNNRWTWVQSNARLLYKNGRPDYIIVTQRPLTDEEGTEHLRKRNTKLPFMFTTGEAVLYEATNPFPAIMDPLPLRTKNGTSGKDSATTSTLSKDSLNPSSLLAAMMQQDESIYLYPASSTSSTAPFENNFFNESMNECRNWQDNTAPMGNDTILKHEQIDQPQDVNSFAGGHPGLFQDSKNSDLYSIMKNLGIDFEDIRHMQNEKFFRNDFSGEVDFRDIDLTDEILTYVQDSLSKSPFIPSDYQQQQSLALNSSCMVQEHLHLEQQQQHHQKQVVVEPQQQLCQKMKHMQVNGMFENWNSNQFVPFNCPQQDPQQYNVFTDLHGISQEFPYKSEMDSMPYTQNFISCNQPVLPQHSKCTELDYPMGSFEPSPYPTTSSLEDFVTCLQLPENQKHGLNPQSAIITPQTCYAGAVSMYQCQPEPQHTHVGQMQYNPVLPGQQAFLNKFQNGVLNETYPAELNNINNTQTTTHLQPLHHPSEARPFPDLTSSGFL
Summary of the method: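 HepG2 cells transiently transfected with cis-element-driven multiplexed reporter units; endogenous AhR activity read as reporter mRNA 24 h after dosing, via RT-PCR, 6-FAM labelling, HpaI digestion and capillary electrophoresis. Bidirectional fit relative to DMSO.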

[6] = ATG_AP_1_CIS: Attagene CIS-FACTORIAL HepG2 Assay for human Activator Protein 1 (AP-1) (AID 2282931); conditions: HepG2 Attagene cis-factorial AP-1 reporter mRNA; actives raise or lower the signal
Summary of the method: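 Multiplexed HepG2 reporter assay, 24 h dosing. mRNA induction detected by RT-PCR plus capillary electrophoresis. Activity fitted in both directions against DMSO.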

[7] = ATG_AP_2_CIS: Attagene CIS-FACTORIAL HepG2 Assay for human Activator Protein 2 (AP-2) (AID 2282932); conditions: HepG2 AP-2 cis-reporter, Attagene transcription factor profiling; actives raise or lower the signal
Summary of the method: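 Multiplexed mRNA reporter assay in HepG2: cis-regulated units report endogenous factor activity after 24 h treatment. Fluorescence from capillary electrophoresis of RT-PCR products gives the signal, with DMSO as baseline.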

[8] = ATG_BRE_CIS: Attagene CIS-FACTORIAL HepG2 Assay for human Bone Morphogenetic Protein (BMP) Response Element (BRE) (AID 2282933); conditions: HepG2 BMP response element reporter, Attagene transcription factor profiling; actives raise or lower the signal
Summary of the method: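 Fluorescence-labelled reporter cDNA fragments, separated by capillary electrophoresis, gave the signal for this component of a 52-readout multiplex. HepG2 cells were transfected, exposed to chemicals for 24 h, and compared with DMSO using bidirectional fitting.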

[9] = biological target: Transcription factor E2F1 (Homo sapiens) (UniProt Q01094); assay: ATG_E2F_CIS: Attagene CIS-FACTORIAL HepG2 Assay for human E2F Transcription Factor 1 (AID 2282935); conditions: HepG2 Attagene cis-reporter, E2F reporter RNA transcripts; actives raise or lower the signal
Chain of Transcription factor E2F1 (Homo sapiens) (Q01094 whole entry, looked up): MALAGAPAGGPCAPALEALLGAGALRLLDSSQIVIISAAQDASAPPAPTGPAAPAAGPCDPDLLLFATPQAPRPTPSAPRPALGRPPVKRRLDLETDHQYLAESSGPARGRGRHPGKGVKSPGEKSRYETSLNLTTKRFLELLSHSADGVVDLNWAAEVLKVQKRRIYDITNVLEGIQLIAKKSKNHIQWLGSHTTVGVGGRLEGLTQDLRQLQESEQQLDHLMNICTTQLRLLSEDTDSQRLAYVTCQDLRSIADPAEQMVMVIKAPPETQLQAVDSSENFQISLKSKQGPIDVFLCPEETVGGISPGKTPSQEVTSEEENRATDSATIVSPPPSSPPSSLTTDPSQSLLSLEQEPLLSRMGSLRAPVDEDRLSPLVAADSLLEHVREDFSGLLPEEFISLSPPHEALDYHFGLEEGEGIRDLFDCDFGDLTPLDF
Summary of the method: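 Measures reporter transcript levels via RT-PCR with capillary electrophoresis detection in HepG2 cells harboring cis-regulated reporter units; 24 h post-dose; bidirectional curve fitting with DMSO as baseline.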

[10] = ATG_E_Box_CIS: Attagene CIS-FACTORIAL HepG2 Assay for human Enhancer Box (E-box) (AID 2282936); conditions: HepG2 E-box cis-reporter transcription, actives raise or lower the signal
Summary of the method: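 First, HepG2 cells receive multiple cis-regulated reporter constructs by transient transfection. Next, chemicals are applied for 24 h. Finally, reporter mRNA is quantified via RT-PCR and capillary electrophoresis, with DMSO as baseline.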

[11] = ATG_M_61_CIS: Attagene CIS-FACTORIAL HepG2 Assay for M61 Transcription Factor (Internal Marker) (AID 2282937); conditions: HepG2 Attagene CIS-FACTORIAL M61 internal marker reporter; actives raise or lower the signal
Summary of the method: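 Endogenous transcription factor activity in HepG2 is read through transiently transfected cis-element reporter units. After 24 h dosing, RNA undergoes reverse transcription, PCR and primer extension with 6-FAM before capillary electrophoresis; DMSO-referenced bidirectional fit.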

[12] = ATG_EGR_CIS: Attagene CIS-FACTORIAL HepG2 Assay for human Early Growth Response 1 (EGR1) (AID 2282938); conditions: HepG2 Attagene CIS-FACTORIAL EGR reporter mRNA; actives raise or lower the signal
Summary of the method: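 Activity is taken as induction or loss of reporter mRNA versus DMSO, fitted bidirectionally. Transcripts from cis-regulated reporter units in transiently transfected HepG2 were measured after 24 h by RT-PCR with capillary electrophoresis.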

[13] = ATG_M_19_CIS: Attagene CIS-FACTORIAL HepG2 Assay for M19 Transcription Factor (Internal Marker) (AID 2282939); conditions: HepG2 Attagene CIS-FACTORIAL M19 internal marker reporter; actives raise or lower the signal
Summary of the method: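 HepG2, MRTU transient transfection, 24 h dosing. Total RNA → RT-PCR → 6-FAM primer extension → HpaI digest → CE fluorescence. Bidirectional curve fit, DMSO negative control.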

[14] = ATG_Ets_CIS: Attagene CIS-FACTORIAL HepG2 Assay for human Erythroblast Transformation Specific (ETS) (AID 2282941); conditions: HepG2 ETS cis-reporter transcription, actives raise or lower the signal
Summary of the method: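 After transient cis-reporter transfection, HepG2 cells receive test chemical for 24 h. Reporter mRNA levels, measured by RT-PCR and capillary electrophoresis fluorescence, are analysed bidirectionally relative to the DMSO baseline.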

[15] = biological target: Hepatocyte nuclear factor 3-beta (Homo sapiens) (UniProt Q9Y261); assay: ATG_FoxA2_CIS: Attagene CIS-FACTORIAL HepG2 Assay for human Forkhead box A2 (FOXA2) (AID 2282942); conditions: HepG2 cis-reporter transcription factor activity, 24 h; actives raise or lower the signal
Chain of Hepatocyte nuclear factor 3-beta (Homo sapiens) (Q9Y261 whole entry, looked up): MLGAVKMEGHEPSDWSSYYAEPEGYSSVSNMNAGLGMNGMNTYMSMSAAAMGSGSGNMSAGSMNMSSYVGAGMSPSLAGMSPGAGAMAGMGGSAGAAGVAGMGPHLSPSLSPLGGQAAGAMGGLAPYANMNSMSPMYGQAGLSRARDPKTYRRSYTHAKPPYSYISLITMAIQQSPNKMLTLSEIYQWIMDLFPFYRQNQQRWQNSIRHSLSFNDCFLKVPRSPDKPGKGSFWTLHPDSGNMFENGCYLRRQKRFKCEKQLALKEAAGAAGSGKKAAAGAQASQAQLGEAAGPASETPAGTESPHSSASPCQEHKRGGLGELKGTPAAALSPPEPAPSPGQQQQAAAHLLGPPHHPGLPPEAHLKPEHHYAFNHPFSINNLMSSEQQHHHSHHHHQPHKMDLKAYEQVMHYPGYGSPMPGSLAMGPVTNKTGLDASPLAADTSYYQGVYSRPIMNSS
Summary of the method: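 Reporter transcript induction is measured by fluorescence after capillary electrophoresis of RT-PCR products from HepG2 cells exposed 24 h. Cis-regulated reporter units report endogenous factor activity; curves fitted both directions against DMSO.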

[16] = ATG_FoxO_CIS: Attagene CIS-FACTORIAL HepG2 Assay for human Forkhead box O (FoxO) (AID 2282943); conditions: HepG2 Attagene cis-reporter, FoxO element, mRNA; actives raise or lower the signal
Summary of the method: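 HepG2 cells transiently transfected with cis-element-driven reporter units report endogenous FoxO activity. After 24 h chemical exposure, reporter mRNA quantified by RT-PCR, fluorescent labeling, HpaI digestion and capillary electrophoresis; bidirectional fit versus DMSO.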

[17] = ATG_GATA_CIS: Attagene CIS-FACTORIAL HepG2 Assay for human GATA Binding Protein (AID 2282944); conditions: HepG2 GATA cis-element reporter, Attagene multiplex mRNA; actives raise or lower the signal
Summary of the method: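 Cells: HepG2, transiently transfected with cis-regulated reporter transcription units. Exposure: 24 h. Detection: RT-PCR plus capillary electrophoresis of FAM-labeled fragments. Analysis: bidirectional, DMSO as baseline.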

[18] = ATG_GLI_CIS: Attagene CIS-FACTORIAL HepG2 Assay for human Zinc Finger Protein GLI1 (AID 2282945); conditions: HepG2, Attagene cis-factorial reporter mRNA, GLI element; actives raise or lower the signal
Summary of the method: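 Transiently transfected HepG2 cells report endogenous transcription factor activity via cis-element-driven reporter units. After 24 h compound exposure, reporter mRNA was measured by RT-PCR with capillary electrophoresis; bidirectional fitting against DMSO baseline.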

[19] = ATG_ERE_CIS: Attagene CIS-FACTORIAL HepG2 Assay for Estrogen Response Element (ERE) (AID 2282940); conditions: HepG2 ERE cis-reporter, Attagene RNA transcript; actives raise or lower the signal
Summary of the method: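 After a 24 h chemical treatment, RNA from reporter-transfected HepG2 cells is reverse-transcribed, PCR-amplified and fluorescently labelled. Fragments separated by capillary electrophoresis give reporter signal; DMSO serves as negative control.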

Measured: outcome

CCC(=O)OCc1ccccc1
not listed: [19]
inactive: all other assays above

O=C(O)Cc1cccc2ccccc12
not listed: [17] | [19]
inactive: all other assays above

N#Cc1ccccc1
not listed: [19]
inactive: all other assays above

CC(C)(COC(=O)c1ccccc1)COC(=O)c1ccccc1
not listed: [19]
inactive: all other assays above

CCc1ccc(C=O)cc1
not listed: [19]
inactive: all other assays above

C=CCOC(=O)CCC1CCCCC1
not listed: [19]
inactive: all other assays above

CC(=O)Nc1ccc(CC(=O)O)cc1
not listed: [14]
inactive: all other assays above
